Records with an inconclusive call do not appear. Activity calls are given as the source filed them. The call rests on the fitted dose curve; in most records, active means well fitted inhibition curve with a large enough effect; inconclusive means small, poorly fitted or top-dose-only effect; inactive means no such curve, though single readings can be large or run the other way.
On the % scale 0 is the no-effect control and ±100 the full control effect; potency means the concentration at half of the fitted maximal effect.

Sequence of Cytochrome P450 2C9 (Homo sapiens) (P11712 whole entry, looked up): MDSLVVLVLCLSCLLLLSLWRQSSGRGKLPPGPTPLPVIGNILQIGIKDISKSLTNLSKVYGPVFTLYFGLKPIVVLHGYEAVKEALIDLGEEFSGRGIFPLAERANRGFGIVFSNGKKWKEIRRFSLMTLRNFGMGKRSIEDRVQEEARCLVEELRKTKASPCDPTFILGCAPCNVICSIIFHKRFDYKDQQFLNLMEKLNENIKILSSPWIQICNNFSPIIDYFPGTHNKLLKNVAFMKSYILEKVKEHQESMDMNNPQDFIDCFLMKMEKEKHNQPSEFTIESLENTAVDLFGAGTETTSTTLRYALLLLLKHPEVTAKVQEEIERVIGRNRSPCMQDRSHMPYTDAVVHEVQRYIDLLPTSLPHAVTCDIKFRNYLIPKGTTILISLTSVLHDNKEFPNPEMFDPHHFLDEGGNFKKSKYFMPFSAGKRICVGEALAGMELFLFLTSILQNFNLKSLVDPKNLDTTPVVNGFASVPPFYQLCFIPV

The assay deals with Cytochrome P450 2C9 (Homo sapiens) (UniProt P11712). The experiment in a line: qHTS Assay for Inhibitors and Substrates of Cytochrome P450 2C9 (AID 883). Further: nearly all actives have a fitted effect of over 60% in size. The settings on record: recombinant CYP2C9, luciferin-H luminescence, 60 min; series mostly up to 57.1 µM; activity change, negative = inhibition: at the top concentration. How it is done:
NIH Molecular Libraries Screening Centers Network [MLSCN] NIH Chemical Genomics Center [NCGC] MLSCN Grant: None NCGC Assay Overview: The P450 gene superfamily is involved in the metabolism and clearance of xenobiotics. This assay used human CYP2C9 to measure the hydroxylation of deoxyluciferin (Luciferin-H; P450 Glo-Buffer) to luciferin. The luciferin is then measured by luminescence after the addition of a luciferase detection reagent. Luciferin-H concentration in the assay was equal to its Michaelis constant KM for CYP2C9. Inhibitors and some substrates limit the production of luciferin, and decrease measured luminescence.
NCGC Assay Protocol Summary: Two uL of enzyme and substrate mix (final concentrations: 10nM CYP2C9, 100uM Luciferin-H, 25mM KPO4) were dispensed into a white, solid bottom 1536-well microtiter plate. 23nL of compound was transferred by a pin tool. The plate was incubated at 37C for 10 min. Two uL of an NADPH regeneration solution (Promega supplied reagent) was dispensed and the reaction was allowed to continue for 60 min at 37C. Then the reaction was stopped by reconstituted P450 Glo-Buffer. After another 20 min of incubation the plate was read on the ViewLux (Perkin Elmer) at 60 sec exposure and 2x2 binning. This protocol was carried out with Promega-Glo reagents and further information can be found at http://www.promega.com/tbs/tb325/tb325.pdf. Data were normalized to the to AC100 inhibition (57uM sulphaphenazole). Keywords: P450, CYP2C9, Luciferase, MLSMR, MLSCN, NIH Roadmap, qHTS, NCGC
On the technique in general: In qHTS, concentration-response curves come from the screen itself.
Regarding `COCC(=O)N1CCC2(CC1)CN(Cc1nccs1)C2`, the “activity change, negative = inhibition” value is -2.84% (inactive).

In the case of `COc1cc2c(cc1OC)C(=O)Cc1ccc3c(c1CN(C)CC2)OCO3`, the “activity change, negative = inhibition” value is -21.8% (inactive).

Consider `COc1ccc2[nH]cc(CCNc3ncncc3-c3ccc(C(=O)N(C)C)cc3)c2c1`, for which the Potency is 0.398 µM (active).

Consider `CN(C)c1ncc2nc(-c3cc(F)cc(F)c3)c(=O)n(Cc3ccc(F)cc3)c2n1`, for which the “activity change, negative = inhibition” value is 27.9% (inactive).

On to `COc1ccccc1CCn1c(=O)c(-c2ccc(F)c(F)c2)nc2cncnc21`, for which the Potency is 6.31 µM (active).

As for `CC1(C)Oc2ccc(C#N)cc2[C@H](N2CCCC2=O)[C@H]1O`, the “activity change, negative = inhibition” value is 35.6% (inactive).

`CS(=O)(=O)Nc1cccc(-c2cc(NCc3cccs3)ncn2)c1`: the activity change, negative = inhibition is 35.3% [at 2.29 µM] (inactive).

For `COc1ccc2[nH]cc(CCNc3ncncc3-c3cccc(NS(C)(=O)=O)c3)c2c1`, the Potency was 0.398 µM (active).

With `COc1ccccc1CNc1cc(-c2ccccc2OC)ncn1`, the activity change, negative = inhibition is 31.3% [at 2.29 µM] (inactive).

As for `O=C(c1ccco1)N1CCC[C@@]2(CCN(c3cccc(-c4ccccc4)c3)C2)C1`, the Potency is 5.01 µM (active).

With `CN1CCCC2(CCN(C(=O)c3cccc(F)c3)CC2)C1`, the Potency was 20 µM (active).

For the compound `O=C(Nc1cccc(F)c1)N1CC2(CCN(C(=O)c3cc(C(F)(F)F)cc(C(F)(F)F)c3)CC2)C1`, the “activity change, negative = inhibition” value is 50.5% (inactive).

Consider `COc1ccccc1CNc1cc(-c2cccc(NS(C)(=O)=O)c2)ncn1`, for which the activity change, negative = inhibition is 33% [at 2.29 µM] (inactive).

As to `COc1cccc(Cn2c(=O)c(-c3cccs3)nc3cnc(OC)nc32)c1`, the Potency is 3.16 µM (active).

For the compound `C[C@@]12CC[C@@H]3c4ccc(O)cc4CC[C@H]3[C@H]1CC[C@H]2O`, the “activity change, negative = inhibition” value is 22.9% (inactive).

In the case of `COc1ccc(-c2nc3cnc(N4CCNCC4)nc3n(C3CC3)c2=O)cc1`, the Potency is 7.94 µM (active).

Take `CS(=O)(=O)c1ccc(Cn2c3c(c4cc(F)cc(F)c42)CCC[C@H]3CC(=O)O)cc1`: the “activity change, negative = inhibition” value is 33.7% (inactive).

Consider `O=S(=O)(c1ccccc1)N1CCC2(CC1)CN(c1ccncc1)C2`, for which the “activity change, negative = inhibition” value is 39.4% (inactive).

`CN(C)c1nc(-c2cccnc2)nc2ccccc12`: the activity change, negative = inhibition is 81% [at 2.29 µM] (inactive).

As for `COCCn1c(=O)c(-c2ccc(OC)cc2)nc2cnc(Oc3cccc(Cl)c3)nc21`, the Potency is 0.631 µM (active).

With `Cc1ccccc1-c1nc(N2CCOCC2)c2ccccc2n1`, the activity change, negative = inhibition was 14.3% [at 2.29 µM] (inactive).

`CCN1CCC[C@@H]1CNC(=O)c1cc(S(N)(=O)=O)ccc1OC`: the Potency result is “inactive”.

On to `O=C(c1cccc(F)c1)N1CCC2(CC1)CN(c1ccncc1)C2`, for which the Potency is 5.01 µM (active).

`COc1cccc(-c2ccc3ncnc(NCCc4c[nH]c5ccc(OC)cc45)c3c2)c1`: the Potency is 0.398 µM (active).

In the case of `COc1ccccc1CN1CC2(CCN(S(=O)(=O)c3ccccc3)CC2)C1`, the “activity change, negative = inhibition” value was 40% (inactive).

Take `Cc1c(CC(C)(C)C(=O)O)n(Cc2ccc(Cl)cc2)c2ccc(F)cc12`: the Potency is 0.501 µM (active).

For the compound `COc1c(-c2ccc(O)c(O)c2)oc2cc(O)cc(O)c2c1=O`, the “activity change, negative = inhibition” value is -2.49% (inactive).

As to `COc1ccccc1CCn1c(=O)c(-c2cccs2)nc2cncnc21`, the Potency was 2.51 µM (active).

Consider `Cc1cccc(C)c1OC[C@H](C)N`, for which the “activity change, negative = inhibition” value is 66.1% (inactive).

For `O=c1cnc2cnc(N3CCOCC3)nc2n1C[C@H]1CCCO1`, the “activity change, negative = inhibition” value is 22.6% (inactive).

In the case of `O=C(Oc1ccccc1)N1CCC2(CC1)CN(c1ccncc1)C2`, the Potency was 3.16 µM (active).

For `COc1cc2ccc(=O)oc2cc1O`, the “activity change, negative = inhibition” value was -0.265% (inactive).

As for `CN(C)c1ccc(-c2nc(N(C)C)c3ccccc3n2)cc1`, the activity change, negative = inhibition is 118% [at 2.29 µM] (inactive).

As to `Cc1cnc(CNc2ncnc3ccc(-c4cccc(NS(C)(=O)=O)c4)cc23)cn1`, the activity change, negative = inhibition is 32.5% [at 2.29 µM] (inactive).

As to `COc1ccc(CNc2ccnc(-c3cccc(NS(C)(=O)=O)c3)n2)c(OC)c1`, the activity change, negative = inhibition is 20.5% [at 2.29 µM] (inactive).

Regarding `O=c1c(-c2ccc(Cl)cc2)nc2cnc(N3CCOCC3)nc2n1Cc1ccc(F)cc1`, the “activity change, negative = inhibition” value was -6.13% (inactive).

For `COc1cccc(Cn2c(=O)c(-c3cc(F)cc(F)c3)nc3cnc(N4CCOCC4)nc32)c1`, the “activity change, negative = inhibition” value is 3.55% (inactive).

`Cn1cccc1C(=O)N1CCC2(CC1)CN(c1ccncc1)C2`: the Potency is 5.01 µM (active).

Regarding `Cc1cnc(CNc2cc(-c3ccccc3C(F)(F)F)ncn2)cn1`, the activity change, negative = inhibition was 49.4% [at 2.29 µM] (inactive).

Consider `N#Cc1cccc(-c2nc3cnc(N4CCNCC4)nc3n(C3CC3)c2=O)c1`, for which the Potency is 0.631 µM (active).

Values taken from PubChem BioAssay (NCATS).
